Bioassay records (PubChem BioAssay)
VDR inh: blocks the human vitamin D receptor. P11473. VDR-SRC2-3 peptide fluorescence polarization, 2 h. Potency, µM, without a hit: max response, negative = inhibition, most hits filed as inhibitors. 400,000 tested, 0.93% active; also: % is scaled to controls: 0 for no effect and ±100 for the full control effect
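After 23 nl compound addition and a short centrifugation, plates sat for 2 hours at ambient temperature; polarization of fluorescence then indicated loss of VDR binding to peptide SRC2-3.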
GRP78 ERSR act: inducers of ER stress response in human glioma cells | U87-MG GRP78 promoter luciferase reporter, 16 h | Potency, µM, for the others: at the highest dose activation, most hits filed as activators | 420,000 tested, 0.02% active; also: series mostly up to about 76 µM; % of control where 0% means no effect; nearly all actives have a fitted effect of over 35% in size
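Stably transfected U87-MG glioma cells carrying a GRP78-based luciferase sensor; 16 h compound incubation. Luminescence end-point read 10 min after Bright-Glo addition at room temperature.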
Sfp inh: Sfp phosphopantetheinyl transferase inhibition. Potency, µM, inactives show largest response in the series, negative = inhibition, hits mostly inhibitors. Q9F4F7. 310,000 tested, 3.5% active. Biochemical Sfp PPTase activity, qHTS;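 also: the enzyme is Sfp with the accession as filed and its product quenches rhodamine fluorescence; 0% = enzyme reaction without inhibitor and -100% = no enzyme wells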
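Fluorescence-quenching assay with 15 nM Sfp, 5 uM rhodamine-CoA and 12.5 uM BHQ-2-labelled ybbR peptide in pH 7.6 Hepes/MgCl2 buffer. Enzyme was pre-incubated with compound for 15 min at room temperature. Rate was taken from the 30-min fluorescence change (525/598 nm).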
12-LOX inh: ALOX12 (human) lipoxygenase inhibition | P18054 | purified 12hLO, xylenol orange hydroperoxide absorbance | Potency, µM (highest dose often 108 µM), without a hit: top-dose activity change, negative = inhibition, hits mostly inhibitors | 580,000 tested, 1.1% active | AID 1671190; also: % is scaled to controls: 0 for no effect and ±100 for the full control effect
Target sequence (P18054 whole entry, looked up): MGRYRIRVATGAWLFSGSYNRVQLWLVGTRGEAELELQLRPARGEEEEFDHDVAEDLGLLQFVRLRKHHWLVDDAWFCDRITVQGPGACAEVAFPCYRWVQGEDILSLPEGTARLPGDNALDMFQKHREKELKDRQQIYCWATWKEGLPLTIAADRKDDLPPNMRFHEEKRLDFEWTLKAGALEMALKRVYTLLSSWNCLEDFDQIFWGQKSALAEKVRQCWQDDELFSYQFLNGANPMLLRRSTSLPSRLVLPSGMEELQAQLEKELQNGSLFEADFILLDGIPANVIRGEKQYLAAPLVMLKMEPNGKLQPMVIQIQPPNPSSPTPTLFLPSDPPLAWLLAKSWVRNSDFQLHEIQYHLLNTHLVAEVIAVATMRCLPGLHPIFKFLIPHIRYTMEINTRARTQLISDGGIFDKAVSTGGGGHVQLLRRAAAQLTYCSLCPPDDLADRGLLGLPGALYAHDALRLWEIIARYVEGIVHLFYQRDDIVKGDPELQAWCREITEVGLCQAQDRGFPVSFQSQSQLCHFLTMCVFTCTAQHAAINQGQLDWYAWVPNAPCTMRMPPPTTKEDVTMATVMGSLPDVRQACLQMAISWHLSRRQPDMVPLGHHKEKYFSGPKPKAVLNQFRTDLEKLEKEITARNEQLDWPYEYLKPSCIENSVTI
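Purified human 12hLO at 150 nM in 25 mM Hepes, 0.01% Triton X-100, pH 7.0, preincubated 15 min at room temperature with compound. Reaction started with 40 uM arachidonic acid, 30 min at room temperature. Hydroperoxide measured by Fe-xylenol orange, 573/405 nm absorbance ratio.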
G9a inh: blocks human histone lysine methyltransferase G9a | Potency, µM (series often up to 102 µM), without a hit: top-dose activity, negative = inhibition, most hits filed as inhibitors | 350,000 tested, 8.8% active | G9a H3K9 monomethylation, AlphaScreen, 2 h; also: % is scaled to controls: 0 for no effect and ±100 for the full control effect; nearly all actives have a fitted effect of over 75% in size
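Quantitative HTS format: methyltransferase activity on a biotin-tagged H3K9 peptide is measured by AlphaScreen, using a rabbit anti-monomethyl-H3K9 antibody with streptavidin donor and anti-IgG acceptor beads. Final levels are 20 nM enzyme, 500 nM peptide, 20 uM SAM; 2 h RT.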
Active calls of the source: *; [ ] = dose if it differs, or a comment. The entries come from a sample that favours hits as a whole. Calls follow the shape of the dose curve; as a rule, active = well fitted curve in the direction sought with a large enough effect; inconclusive = small, poorly fitted or top-dose-only effect, or another doubt; inactive = no such curve, though single readings can be large; an effect the other way counts as inactive or inconclusive. Potency is read from the fitted curve at half-maximal effect.

Screening COc1ccc(C2=CC(c3ccc(C)cc3)n3nnnc3N2)cc1 (stereo not drawn) returned VDR inh -16.9%, GRP78 ERSR act 2.9%, Sfp inh inconclusive and G9a inh inconclusive.
Screening CC(C)(C)OC(=O)N1CCCC1C(=O)O (stereo not drawn) returned VDR inh -15.1%, GRP78 ERSR act -1.7%, Sfp inh 9.7%, 12-LOX inh 0.0% and G9a inh 0.2%[59 µM].
Screening CCc1cc2c(NCCN3CCCCC3)ncnc2s1 returned VDR inh -5.7%, GRP78 ERSR act -6.9%, Sfp inh -1.6%, 12-LOX inh inconclusive and G9a inh 50.1µM*.
Cc1cccc(C)c1OCCCN1CCOCC1 was read as VDR inh -21.1%, GRP78 ERSR act -0.4%, Sfp inh -8.8% and G9a inh 35.5µM*.
CC(NC(=O)/C(C#N)=C/c1ccc([N+](=O)[O-])o1)c1ccccc1 (stereo not drawn) was read as VDR inh 25.1µM*, GRP78 ERSR act -19.2%, Sfp inh -18.3%, 12-LOX inh inconclusive and G9a inh 44.7µM*.
O=C(O)CSc1ncnc2c1oc1ccccc12 was read as VDR inh 2.6%, GRP78 ERSR act 4.9%, Sfp inh 14.1%, 12-LOX inh 0.0% and G9a inh 8.5%.
For Cc1cc(-c2n[nH]c(=S)n2/N=C/c2cc([N+](=O)[O-])ccc2Cl)n[nH]1 the results were VDR inh -14.1%, GRP78 ERSR act -2.9%, Sfp inh -26.0%, 12-LOX inh inconclusive and G9a inh 1.78µM*.
Screening COc1ccccc1N1CCN(CC(=O)Nc2ccnn2Cc2cccc(Cl)c2)CC1 returned 12-LOX inh 31.7%.
CCN(CC)[C@@H](C)CN1c2ccccc2Sc2ccccc21 was read as VDR inh -8.4%, GRP78 ERSR act -3.9%, Sfp inh 11.3% and G9a inh 8.91µM*.
`O=C(/C=C/c1ccc2c(c1)OCO2)Nc1c(C(=O)O)[nH]c2ccccc12` gave VDR inh inconclusive, GRP78 ERSR act 2.0%, Sfp inh 5.6%, 12-LOX inh inconclusive and G9a inh 11.2µM*.
`COc1ccc(OC)c(NC(=O)COC(=O)c2cc(C)sc2C)c1` gave 12-LOX inh 15.0%.
O=C(c1ccccc1)N1CCN(Cc2ccccc2Br)CC1 was read as VDR inh -17.1%, GRP78 ERSR act 5.1%, Sfp inh -24.5%, 12-LOX inh inconclusive and G9a inh inconclusive.
For Fc1ccc(-n2c(=S)[nH]c3cccnc32)cc1 the results were VDR inh -15.5%, GRP78 ERSR act 4.9%, Sfp inh 28.2µM* and 12-LOX inh inconclusive.
Screening COc1ccc2cc(/C=C(\NC(=O)c3ccccc3)C(=O)N3CCCC3)c(Cl)nc2c1 returned 12-LOX inh -23.6%.
For COc1ccc(S(=O)(=O)Nc2ccc(C)n(CC(=O)Nc3ccccc3)c2=O)cc1 the results were 12-LOX inh -0.2%.
O=C(NNC(=S)NC(=O)c1ccccc1)c1cccc([N+](=O)[O-])c1 was read as VDR inh -22.8%, GRP78 ERSR act -1.2%, Sfp inh 12.7%, 12-LOX inh inconclusive and G9a inh 28.2µM*.
For CCC(C)Nc1nc(N)c([N+](=O)[O-])c(Nc2ccccc2OC)n1 (stereo not drawn) the results were VDR inh 6.9%, GRP78 ERSR act -5.2%, Sfp inh -3.6%, 12-LOX inh 0.0% and G9a inh 44.7µM*.
CCOC(=O)/C=C1/N(C)c2ccccc2C1(C)C was read as VDR inh -1.6%, GRP78 ERSR act -2.3%, Sfp inh 4.1%, 12-LOX inh 16.5% and G9a inh 4.0%.
Screening CCN(CC)CCN1c2ccccc2Sc2ccccc21 returned VDR inh -17.5%, GRP78 ERSR act -3.9%, Sfp inh -15.6%, 12-LOX inh -92.1% and G9a inh inconclusive.
COc1ccc(CCC(=O)Nc2ccc(C)c(S(=O)(=O)N(C)C)c2)cc1OC was read as VDR inh -10.4%, GRP78 ERSR act -4.4%, Sfp inh -4.1%, 12-LOX inh 12.3% and G9a inh 7.6%[59 µM].
For COc1ccc(/C=C/C2=CC(C)(C)NC(=S)N2)cc1 the results were VDR inh -11.6%, GRP78 ERSR act -2.3%, Sfp inh 5.5%, 12-LOX inh inconclusive and G9a inh 8.91µM*.
Screening CCCNC(=O)Cn1sc2nc(C)cc(C)c2c1=O returned VDR inh 5.01µM*, GRP78 ERSR act -18.2%, Sfp inh 1.78µM* and 12-LOX inh -25.9%.
`CCCCN(C(=O)c1cc(CC)c(C)s1)c1c(N)n(CC(C)C)c(=O)[nH]c1=O` gave VDR inh 18.5%, GRP78 ERSR act -7.8%, Sfp inh 7.7%, 12-LOX inh inactive and G9a inh -2.6%.
NC(=S)NNC(=O)c1cccc(Cl)c1 was read as VDR inh 6.3%, GRP78 ERSR act -0.6%, Sfp inh inconclusive, 12-LOX inh 479.7% and G9a inh 70.8µM*.
Screening COc1ccc(C(=O)Nc2oc3ccccc3c(=O)c2-c2ccc(Cl)cc2)cc1 returned 12-LOX inh 35.4%.
CCn1c2ccccc2c2cc(NC(=O)CNCc3ccccc3OC)ccc21 was read as VDR inh 12.6%, GRP78 ERSR act -4.1%, Sfp inh -18.5%, 12-LOX inh inconclusive and G9a inh 14.1µM*.
Screening O=C(CSCCc1ccccn1)Nc1ccccn1 returned VDR inh inconclusive, GRP78 ERSR act -2.1%, Sfp inh -9.4%, 12-LOX inh inconclusive and G9a inh 56.2µM*.
CCCCCC(O)CCc1n[nH]c(=S)n1-c1ccccc1 (stereo not drawn) was read as VDR inh -3.1%, GRP78 ERSR act -2.2%, Sfp inh -5.1%, 12-LOX inh inconclusive and G9a inh 8.91µM*.
For CN1CCc2c(sc(NC(=O)CS(=O)(=O)c3ccc(F)cc3)c2C(N)=O)C1 the results were VDR inh 2.1%, GRP78 ERSR act -2.8%, 12-LOX inh -21.8% and G9a inh 50.1µM*.
`Cc1noc(C)c1[S+](=O)([O-])N1CCC2(C1)C(=O)N(CCc1ccccc1)c1ccccc12` (stereo not drawn) gave 12-LOX inh 25.3%.
`COc1ccc(OCc2nnc3sc(-c4ccccn4)nn23)cc1` gave 12-LOX inh 12.7%.
`CC(CC(=O)C(C#N)C(=O)Nc1ccccc1F)c1ccc(F)cc1` (stereo not drawn) gave 12-LOX inh -12.5%.
Screening CCOC(=O)C1CCCN(c2oc(-c3ccc(OC)cc3)nc2C#N)C1 (stereo not drawn) returned VDR inh -12.4%, GRP78 ERSR act -0.7%, Sfp inh 2.5%, 12-LOX inh 0.0% and G9a inh 50.1µM*.
COC(=O)C1=C(C)N=C2SC=C(CC(=O)N3CCOCC3)N2C1c1ccc([N+](=O)[O-])cc1 (stereo not drawn) was read as 12-LOX inh 13.4%.
O=C(NCCn1c(-c2ccncc2)nc2ccccc21)[C@H]1CCCN1c1nc(CN2CCCCC2)cs1 was read as VDR inh 2.2%, GRP78 ERSR act -3.0%, Sfp inh 16.4%, 12-LOX inh -1.0% and G9a inh -2.1%.
CC(C)C[C@H](N)CSSC[C@@H](N)CC(C)C was read as G9a inh 15.8µM*.
